# Bioassay records: PubChem, National Center for Advancing Translational Sciences (NCATS)
# Sampled rows, rich in hits. Any-hit rate of the full collection: about 1.2%.
# hERG WT inh: inhibitors of human wildtype KCNH2 potassium channel. actives 0.37% (n = 340,000). AID 720551. Q12809. activity change, % at 1.84 µM. U2OS, BacMam KCNH2, thallium flux FluxOr; stronger effect = lower value;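 active means maximum activity change below -70%; inconclusive means maximum activity change between -70% and -50%; inactive means maximum activity change above -50%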; further: on the % scale 0 is the no-effect control and ±100 the full control effect
#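 U2OS cells were transduced with wild-type KCNH2 virus (2.03 x 10^8 / mL) for 4 h at room temperature, then cultured overnight at 37 C. Thallium flux was read with FluxOr dye. Rate constants were normalized to DMSO controls.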
# KCNH2 3.1 inh: KCNH2 3.1 (human) potassium channel inhibition; activity change, % (tested at about 1.8 µM); AID 720553; U2OS KCNH2 3.1, thallium flux FluxOr; stronger effect = lower value; actives 0.95% (n = 340,000);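 active means maximum activity change below -70%; inconclusive means maximum activity change from -70% to -50%; inactive means maximum activity change above -50%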;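 further: thallium influx rate constant from kinetic fluorescence after stimulation buffer; on the % scale 0 is the no-effect control and ±100 the full control effect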
#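 Thallium flux via FluxOr fluorescence (Red40 quencher, 45 min loading) in U2OS cells virally expressing the KCNH2 3.1 isoform (1.77 x 10^8 /mL virus, overnight at 37 C). Rate constants from 2-min kinetic reads post-stimulation, normalised to positive and negative controls.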
# Tb PFK inh: blocks T. brucei phosphofructokinase | T. brucei PFK, ADP-Glo luminescence | O15648 | Potency, µM (highest dose often 57.5 µM), inactives show top-dose activity, negative = inhibition, hits mostly inhibitors | actives 0.17% (n = 330,000); active means well fitted inhibition curve with a large enough effect; inconclusive means small, poorly fitted or top-dose-only effect, or effect the other way;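 further: potency means the concentration at half of the fitted maximal effect; 0% = uninhibited 1x PFK enzyme wells and -100% = no-enzyme wells; nearly all actives have a fitted effect of over 60% in size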
# Target sequence (O15648 whole entry, looked up): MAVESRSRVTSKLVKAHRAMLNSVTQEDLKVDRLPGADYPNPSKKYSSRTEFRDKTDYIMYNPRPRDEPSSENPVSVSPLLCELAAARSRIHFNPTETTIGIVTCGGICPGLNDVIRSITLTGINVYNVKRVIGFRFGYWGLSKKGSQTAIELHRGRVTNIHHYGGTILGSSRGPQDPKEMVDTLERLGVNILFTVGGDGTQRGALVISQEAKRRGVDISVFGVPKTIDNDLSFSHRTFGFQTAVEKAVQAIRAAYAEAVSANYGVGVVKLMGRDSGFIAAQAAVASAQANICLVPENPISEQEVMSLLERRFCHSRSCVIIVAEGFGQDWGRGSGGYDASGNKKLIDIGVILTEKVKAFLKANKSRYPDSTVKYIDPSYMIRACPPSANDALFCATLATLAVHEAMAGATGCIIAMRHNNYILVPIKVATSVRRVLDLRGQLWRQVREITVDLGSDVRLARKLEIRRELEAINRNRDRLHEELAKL
#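 Luminescent ADP detection (ADP-Glo, two-step: ATP depletion then ADP-to-ATP conversion for luciferase) reported PFK activity after 45 min room-temperature reaction of 1.25 nM enzyme with 0.5 mM F6P and 0.1 mM ATP at pH 8.0.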
# TSG101-PTAP inh: blocks PTAP/TSG101 interaction to inhibit HIV-1 budding | Q99816 | Fluorescence polarization, FITC-PTAP peptide / Tsg101 binding | Potency, µM (series often up to 115 µM), for inactives: top-dose activity change, negative = inhibition, most hits filed as inhibitors | 340,000 tested, under 10 active | AID 493005; active means well fitted inhibition curve with a large enough effect in the main read-out, with a control signal flat, not every such curve was filed as active; inconclusive means small, poorly fitted or top-dose-only effect, or effect the other way, or a change in a side signal; inactive means no such curve, though single readings can be large or run the other way; further: potency means the concentration at half of the fitted maximal effect; % of control where 0% means no effect
#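 Steps: Tsg101 binding domain dispensed (10 uM final), compounds pinned in DMSO, FITC-labeled PTAP-motif peptide added (50 nM final); after 20 min binding at room temperature, polarization measured.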
# Active calls of the source: *; ? = inconclusive; nt = not tested or not shown; [ ] = another dose, or the depositor's remark.
SMILES,hERG WT inh,KCNH2 3.1 inh,Tb PFK inh,TSG101-PTAP inh
CCN(CC(=O)Nc1c(F)cccc1F)C(=O)c1cccc(S(=O)(=O)NCc2ccccc2)c1,-219*,5,8%,-1%
S=c1nc(-c2ccccc2)[nH]c2ccc(Br)cc12,-73*,0,0%,-2%
c1ccc(-c2nc3ccccc3[nH]2)cc1,-1,0,-8%,1%
COc1cc2ccccc2cc1C(=O)OCC(=O)N(CC(C)C)c1c(N)n(Cc2ccccc2)c(=O)[nH]c1=O,-8,-3,19%,3%
CCCn1c(N)c(C(=O)CN(C)CC(=O)Nc2cc(C)ccc2C)c(=O)[nH]c1=O,-2,-70*,6%,-2%
O=C(CNS(=O)(=O)c1ccc(Cl)c(C(F)(F)F)c1)NC1CCCCCC1,-32,-7,2%,2%
COc1ccc(C(=O)Nc2ccc(NC(=O)c3cccs3)c(OC)c2)cc1Cl,2,-83*,-1%,-6%
CN[C@H]1C[C@H]2c3cc(N4CCN(C)CC4)ccc3CCN2C(=O)[C@H]1[C@H](C)O,-2,4,nt,nt
C/C=C/C(=O)OCC(=O)Nc1cc(-c2cc(C)c(C)cc2C)nn1-c1ccccc1,6,-8,5%,-1%
CCOc1ccc(-c2nc[nH]c2[N+](=O)[O-])cc1,-9,-198*,-4%,-1%
CCN1CCN(c2ccc(S(=O)(=O)N3CCCCC3)cc2NC(=O)/C=C/c2ccc([N+](=O)[O-])cc2)CC1,-43,-76*,-5%,2%
CC(C)CC1C(=O)N(Cc2cn(Cc3ccco3)nn2)CCS(=O)(=O)N1Cc1ccc(-c2ccncc2)cc1 (stereo not drawn),13,-20,nt,nt
CC1CCC(N2CCN(c3ccc([N+](=O)[O-])cc3)CC2)CC1 (stereo not drawn),?,-112*,-14%,0%
CCCNC(=O)c1ccc(N2CCC3(CC2)CC(c2cccc(Br)c2)=NO3)c([N+](=O)[O-])c1,-129*,-80*,1%,0%
COc1ccc(CCNC(=O)CSCc2ccc([N+](=O)[O-])cc2)cc1,2,6,-4%,-2%
CCOC(=O)C1CCN(c2nc3ccccc3nc2C(C#N)C(=O)NCCc2ccccc2)CC1 (stereo not drawn),nt,nt,9.5µM*,nt
Cc1cc(CN(C)C(=O)CC2C(=O)NCCN2Cc2c(F)cccc2Cl)n[nH]1 (stereo not drawn),-79*,-15,4%,-1%
Cc1ccccc1C(=O)NN1C(=O)CSC1=S,2,5,6%,-3%
CCCC[C@@H](CNC)NC[C@H](Cc1ccc(O)cc1)NCCc1ccc(OCC)cc1,-24,-71*,-2%,-2%
Cc1cc(F)c(F)c(C(=O)N2CCC(C)CC2)c1Cl,1,-135*,0%,-7%
COc1ccc(N(CC(=O)NCc2ccccc2)S(C)(=O)=O)cc1,14,2,0%,-3%
O=C(Nc1ccnn1C1CCN(CCCc2ccccc2)CC1)c1cccc(F)c1,-89*,-104*,4%,1%
Cc1ccc(C(=O)C(c2ccccc2)N2Cc3ccccc3C2=N)cc1 (stereo not drawn),-5,-73*,1%,0%
CC1CC(=O)N(CC(=O)NC2CCCCC2)c2ccccc2S1 (stereo not drawn),5,13,1%,1%
COCCNC(=O)c1cccc(OC2CCN(Cc3ccc(OC(F)F)cc3)CC2)c1,4,-80*,-4%,-4%
SMILES,hERG WT inh,KCNH2 3.1 inh,Tb PFK inh,TSG101-PTAP inh
N#Cc1cccc(NC(=O)CCc2ccc(S(=O)(=O)N3CCOCC3)cc2)c1,5,12,?,-4%
C=CCn1c(SC(C)C(=O)Nc2ccc(Cl)cn2)nnc1C1CC1 (stereo not drawn),4,-13,0%,-1%
CCc1nc(NCC2CC2)c2nnn(Cc3ccccc3)c2n1,3,1,nt,nt
Cc1c(NC(=O)c2cc(Br)ccc2Cl)cccc1-n1cnnn1,5,-3,0%,-4%
CNC(=O)c1cc2cc(OC)ccc2n1CCN(C)C,2,1,-10%,-1%
O=C(COC(=O)c1ccccc1C(=O)c1ccccc1)NCCc1ccccc1,-1,-2,-7%,0%
O=C(Cn1c(=O)c2c(ncn2Cc2ccccc2)n(Cc2ccccc2)c1=O)NC1CC1,-3,-90*,0%,-1%
CCOC(=O)c1nc(C)sc1-c1ccnn1S(=O)(=O)c1cccc(Cl)c1,-135*,6,0%,-2%
CCn1cc(S(=O)(=O)CC(=O)Nc2cc(C)ccc2C)c2ccccc21,3,-118*,-1%,-3%
CCc1cccc(CC)c1NC(=O)C(NS(=O)(=O)c1cccs1)c1ccccc1 (stereo not drawn),-8,-3,2%,-9%
COc1ccccc1OCCn1cc(C=O)c2ccccc21,-7,-90*,0%,-4%
CCCCc1ccc(NC(=O)C(=O)NCCN2CCN(C(=O)c3ccc([N+](=O)[O-])cc3)CC2)cc1,?,-101*,1%,-1%
O=C(CC12CC3CC(CC(C3)C1)C2)NC(=S)Nc1ccc(CN2CCOCC2)cc1,0,-77*,-1%,-3%
c1ccc(CCN(Cc2ccccc2)C2CCN(C3CCCC3)CC2)cc1,12,-88*,-12%,1%
CN(CC(=O)Nc1ccc(F)cc1)CC(=O)N(C)C1(C#N)CCCCC1,0,-115*,-8%,-9%
Cc1cccc(-n2ncc3c2CCCC3NC(=O)CCN2CCCCO2)c1C (stereo not drawn),-11,5,3%,6%
COc1cc2c(c(OC)c1OC)-c1c(cc(OC)c(OC)c1OC)C[C@H](C)[C@H](C)C2,-74*,-174*,9%,-9%
O=C(N/N=C/c1ccc(OC(F)F)cc1OC(F)F)c1ccc(Br)cc1,24,0,2%,-7%
COc1cccc(CN2CCN(C3CCN(c4ccccc4C)CC3)CC2CCO)c1 (stereo not drawn),26,-29,0%,1%
CC1=CC(C)(C)NC(=S)N1c1ccc(C)cc1C,-101*,10,0%,-4%
COn1c(-c2ccccc2)nc2ccc(Cl)cc21,-6,-94*,3%,-2%
CC(=O)Nc1ccc(Sc2ncccc2C(=O)Nc2ccc(OC(F)(F)F)cc2)cn1,1,-86*,-8%,1%
C/C(=N/NC(=O)CN1CCN(Cc2ccccc2)CC1)c1ccc([N+](=O)[O-])cc1,-11,-79*,-22%,-3%
Cc1cc(C(=O)N/N=C/c2cccc(OC(=O)c3cccc(Br)c3)c2)n[nH]1,-151*,-191*,0%,-1%
COc1ccc2cc(C3CC(c4ccco4)=NN3S(=O)(=O)c3ccccc3)c(Cl)nc2c1 (stereo not drawn),-8,-83*,2%,0%
CCCCn1c(C)cc2c(c1=O)C1O[C@](c3ccsc3)(Cc3cc(OC)c(OC)cc31)O2,nt,nt,3%[11.5 µM],nt
CCOc1ncccc1C(=O)NCc1ccc(OC)cc1,0,-2,-1%,-4%
COc1ccc(OC)c(CCNC(=O)Cn2sc3nc(C)cc(C)c3c2=O)c1,nt,nt,2.4µM*,nt
Cc1nonc1CN(C)C(=O)CC1C(=O)NCCN1Cc1c(F)cccc1Cl (stereo not drawn),4,-5,0%,-5%
N#Cc1c(N2CCN(C(=O)c3ccccc3Cl)CC2)nc(-c2ccccc2)c2c1CCCC2,-283*,-27,-9%,-4%
